From PubChem
This is a sample that favours compounds with a hit; in the whole collection about 12% have one here.
ROMK primary: ROMK potassium channel modulators, primary screen, cell-based, thallium flux, MLSMR library; ATP-sensitive inward rectifier potassium channel 1 (Homo sapiens), P48048; Tet-inducible ROMK, thallium flux fluorescence; actives lie on both sides; B-score at 10 µM; 2% of 130,000 active;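 active = signal ratio slope over the read window, or its plate-corrected B-score, at least 3 SD from the plate mean, either direction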;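 also: B-score of the F/F0 ratio slope over 7 to 12 s after thallium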
Insulin prom inh: inhibitors of insulin promoter-driven GFP, primary screen, imaging, TRM-6 cells (human fetal islet line), eGFP reporter, cell count; AID 1273, 2008; inhibition, % at 2 µM; 0.9% of 130,000 active; reporter expression induced with tamoxifen;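 active = inhibition above the mean plus 3 SD, with well images judged a real hit on visual review, cut at about 60% in these data, passing the limit was not always enough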
Lmaj promast: Leishmania major promastigote growth inhibition, primary screen; Leishmania major promastigotes, resazurin fluorescence viability; inhibition, % at 10 µM; 9% of 200,000 active; AID 1063, 2008; in the data active = inhibition above about 50%;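 also: promastigotes grown with compound for 44 hours at 28 °C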
Insulin prom up: insulin promoter activators in MIN6 cells, imaging, high-content screening, mouse beta cells. MIN6 insulin promoter-GFP reporter; active compounds read high. z-score at 5 µM. 0.3% of 190,000 active;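 active = z-score above 3 at 5 µM with at least 500 cells counted in the well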
WT yeast gro inh: growth inhibition of WT strain, primary screen, mitochondrial fusion inhibitor project, WT and mutant strains, chemical genetic; mitochondrial fusion phenotypic screen; inhibition, % at 10 µM; 2.1% of 190,000 active; in the data active = inhibition above about 58%; tested in S. cerevisiae
Cl transport mod: KCC2 cotransporter modulators, thallium flux, primary screen, cell-based, HEK293 KCC2, FluoZin-2 fluorescence, MLSMR; KCC2 cells, thallium flux FluoZin-2 fluorescence; B-score of Tl+ flux slope (higher = more flux/activation; lower = inhibition) at 10 µM; 2.2% of 190,000 active; AID 1456, 2008;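 active = thallium flux slope and its plate-corrected score both differing from the plate sample mean at a set confidence after two filtering rounds, in either direction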;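 also: slope of fluorescence scaled to starting intensity during 10 to 20 s after thallium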
Active calls of the source: *; ? = inconclusive; . = not tested or not shown.

SMILES	ROMK primary	Insulin prom inh	Lmaj promast	Insulin prom up	WT yeast gro inh	Cl transport mod
Cc1ccc(C2C(C#N)=C(N)Oc3cc(C)oc(=O)c32)o1 (centres undefined)	0.615	-16.7	100.4*	.	-3.3	0.428
COc1ccc2ccccc2c1C(=O)/C=C\c1ccoc1	0.216	78.6*	29.7	-0.54	15.7	0.0116
CCOC(=O)CC1C(=O)NCCN1S(=O)(=O)c1ccc(C)cc1 (centres undefined)	0.847	.	-7.1	2.25	-1.2	0.0476
CC(Oc1ccc(Cl)cc1)c1ccn[nH]1 (centres undefined)	-0.656	-20.0	-6.9	0.22	5.7	0.259
Cc1cc(N2CCCCC2)n2ncc(-c3ccc(Cl)cc3)c2n1	.	.	2.9	0	58.4*	0.107
CCOc1ccccc1C1C(C#N)=C(SCC(=O)OC)NC(=O)C1C(=O)OC (centres undefined)	0.0608	-2.8	-6.7	0.68	-1.2	0.499
CCN(CC)C(=O)c1ccc(S(=O)(=O)NCc2cccnc2)cc1	0.554	3.2	-1.5	-1.21	7.8	0.21
O=C(c1ccccc1F)N1CCN(c2ccc([N+](=O)[O-])c3ncccc23)CC1	.	-9.4	-0.9	-0.76	1.4	-0.435
O=S(=O)(c1ccccc1)c1ncc(C(F)(F)F)cc1O	.	-23.1	0.8	0.12	-12.7	0.642
N/C(=N\OC(=O)CCCCCN1C(=O)c2ccccc2C1=O)c1ccccc1	.	20.8	-4.8	0.08	0.5	.
C/C(CCc1ccc2c(c1)OCO2)=N\N=C1\NC(=O)CC(C(=O)Nc2ccc(Cl)cc2)S1 (centres undefined)	.	7.1	-6.8	0.21	72.7*	0.0798
CNC(=O)NC(=S)NC(=O)c1cccc(Cl)c1	0.801	.	1.6	0.59	3.2	-0.629
Cc1nn(-c2ccccc2)c(Cl)c1/C=C(\CC(=O)O)c1nc2ccccc2s1	1.3	0.0	1.7	0.12	-4.5	-2.99*
O=C1c2cccc(Cl)c2C(=O)c2c1cccc2N1CCCC1	.	-44.4	0.0	.	.	.
CC(C)NC(=S)N1CCN(S(=O)(=O)c2cccc(C(F)(F)F)c2)CC1	-0.161	37.7	95.2*	0	-48.4	0.48
O=C(NC(=S)N1CCN(CCO)CC1)C12CC3CC(CC(C3)C1)C2	-0.106	29.4	9.6	-0.35	-3.5	-1.28
O=C(CN1CCN(C/C=C/c2ccccc2)CC1)NCc1ccc(Cl)cc1	.	.	.	-0.93	.	-0.00595
COc1ccc(NS(=O)(=O)c2cccc(NC(=O)c3ccc(Cl)nc3)c2)cc1	-0.456	-29.4	61.0*	-0.38	-7.5	0.197
CN(C)S(=O)(=O)N1CCC(CO)(Cc2cccc(C(F)(F)F)c2)CC1	-0.244	.	9.7	-0.39	10.6	-0.235
O=C1Nc2ccc(Br)cc2C1=Nc1ccc(-c2nnc3n2CCCCC3)cc1	0.388	33.3	74.2*	0.25	-3.0	0.429
Cc1cc(OCCN2CCOCC2)ccc1[N+](=O)[O-]	.	.	46.6	-0.38	-20.9	1.57
COc1ccccc1-n1c(SCC(=O)Nc2ccc3c(c2)OCO3)nc2c(c1=O)SCC2	.	7.9	89.1*	-0.39	-1.4	-0.00711
COc1ccc(OC)c(-n2c(SCC(=O)N3CCc4ccccc43)nc3c(c2=O)SCC3)c1	.	70.0*	21.7	-0.05	-7.5	-0.359
CC1=Nc2ccc3ccccc3c2C1(C)C	-1.36	-160.0	-1.4	1.42	0.0	-1.22
CCC(=O)NC(c1ccccc1OC)c1ccc2cccnc2c1O (centres undefined)	0.365	66.7	100.2*	?	-12.3	0.233
SMILES	ROMK primary	Insulin prom inh	Lmaj promast	Insulin prom up	WT yeast gro inh	Cl transport mod
COC(=O)C(CCSC)NC(=O)C12CC3CC(CC(C3)C1)C2 (centres undefined)	0.35	44.4	94.6*	0.2	-17.0	0.547
N#CCOc1nc(N2CCOCC2)nc(N2CCOCC2)n1	-0.023	24.3	3.3	-0.83	-1.3	0.328
CCOC(=O)c1c(NC(=O)CC2Nc3ccccc3NC2=O)sc(C)c1C (centres undefined)	0.82	2.7	57.8*	-0.67	-34.0	0.265
O=C(CCSc1nc(-c2ccco2)cc(C(F)(F)F)n1)NCCc1ccccc1	.	-29.7	0.0	-0.16	5.7	-3.11*
Cc1ccc(NC(=O)C(C)N=C2NS(=O)(=O)c3ccccc32)cc1F (centres undefined)	.	.	.	0.42	.	-0.299
Cc1cc(C(=O)CCl)c(C)n1CCc1ccccc1	-2.08	33.3	100.3*	.	24.4	-0.712
Cc1ccc(-c2noc(C3CCN(S(C)(=O)=O)CC3)n2)o1	0.00337	60.0	-6.6	0.12	-1.0	.
CCOC(=O)C(CCCCCOc1ccccc1[N+](=O)[O-])C(=O)OCC	-0.0978	-11.1	21.9	-0.38	3.0	-3.06
